About 83,000 compounds went through this panel and 20% of them were active in at least one assay; those are over-represented in the sample as a whole.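 The test compound was applied at a single concentration to cells in 96-well plates for 48 hours, and percent growth was recorded.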 Values without a mark were called inactive. Active and inactive are the calls of the source. The calls were made as follows: active = growth percent below 10; inactive = the rest.

This assay relates to ACHN renal. Briefly: NCI-60 one-dose screen, 48 h (100 = growth as untreated, 0 = no growth, -100 = all killed). As to conditions: 10 µM unless noted.
Take `CCCn1c(=O)[nH]c(N)c([C@H]2c3ccccc3Oc3[nH]c(=O)n(CCC)c(=O)c32)c1=O`: the growth was 73.6%. For the compound `C=C1C(=O)O[C@H]2[C@H]1CC/C(COC(=O)NCc1ccc(OC)c(OC)c1)=C\CC[C@@]1(C)O[C@@H]21`, the growth is 6.25% (active).

In the case of `N#CN1CC[C@H](C(=O)Nc2cc3cc(C(N)=O)ccc3cn2)C1`, the growth was 6.51% (active). In the case of `O=C1c2c(O)cc(O)cc2-c2c(-c3ccc(O)cc3)oc3cc(O)cc1c23`, the growth was 9.27% (active). The value for `COc1ccc(CN2c3ccccc3Sc3ccccc32)c(C(F)(F)F)c1` was 48.7%. `COc1ccc2c(c1)CC/C(=C\c1cncc(Br)c1)C2=O`: the growth is 84.9%. For the compound `COc1ccc2c(c1)C(=O)/C(=C/c1ccccn1)CC2`, the growth is 54.1%. Regarding `Cc1nc(Nc2ccc(F)c(Cl)c2)sc1C(=O)O`, the growth is 11.2%. `CC(=O)c1cc(C(=O)c2ccc3c(c2)Sc2ccccc2N3)n2ccccc12`: the growth was 26.2%. The value for `CC(=O)O[C@H]1C(=O)[C@@]2(C)[C@H]([C@H](OC(=O)c3ccccc3)[C@]3(O)C[C@H](OC(=O)[C@H](OC(=O)CCC(=O)OC4CCC(S/N=C(N)/N=C(\N)N(C)C)CC4)[C@@H](NC(=O)c4ccccc4)c4ccccc4)C(C)=C1C3(C)C)[C@]1(OC(C)=O)CO[C@@H]1C[C@@H]2O` (stereo not given in full) was 39.7%. Turning to `CC(=O)OC[C@H]1O[C@H](OC(C)=O)[C@H](NC(=O)/C=C/CCl)[C@@H](OC(C)=O)[C@@H]1OC(C)=O`, the growth is 77.1%. With `COc1cc(-c2nc(C(=O)NCC(=O)NO)nn2-c2ccc(Cl)cc2)cc(OC)c1OC` the figure was 98.9%; with `C=C1C(=O)O[C@H]2[C@H]1CC/C(COC(=O)NCCc1ccc(OC)c(OC)c1)=C\CC[C@@]1(C)O[C@@H]21`, 8.5% (active). Take `CC/C=C\C[C@H](O)C/C=C1/C(=O)C=C[C@@]1(C)C/C=C\CCCC(=O)OC`: the growth was 101%. With `Cc1ccc2oc(=O)cc(C3c4ccc([nH]4)C(c4cc(=O)oc5ccc(C)cc45)c4ccc([nH]4)C(c4cc(=O)oc5ccc(C)cc45)c4ccc([nH]4)C(c4cc(=O)oc5ccc(C)cc45)c4ccc3[nH]4)c2c1` (stereo not given) the figure was -18.6% (active); with `COc1cccc2c1C(=O)c1c(O)c3c(c(O)c1C2=O)C[C@](O)(C(=O)CO)C[C@H]3O[C@@H]1C[C@@H](NC(=O)CCCCCN(C)C2(c3ccc(F)cc3)CC3CCC2C3)[C@H](O)[C@@H](C)O1` (stereo not given in full), -77.4% (active). As for `NC(=NCCCC1(c2ccccc2)CCCC1)Nc1ccc(Cl)cc1`, the growth was 34.7%.

Regarding `CCC#CC[C@H](O)C/C=C1/C(=O)C=C[C@@H]1C/C=C\CCCC(=O)OC`, the growth is -82.8% (active). The value for `O=c1oc2c(C(F)(F)F)cccc2cc1-c1csc(Nc2ccc(OCCF)cc2)n1` was 23.2%; that for `CNC(=O)c1cc(Oc2ccc(NC(=O)Nc3ccc(Cl)c(SC)c3)c(F)c2)ccn1` was 52.6%. Regarding `c1ccc2[nH]c(-c3ccc(Nc4nc(N5CCCC5)nc5[nH]ncc45)cc3)nc2c1`, the growth was -58.3% (active). On to `CC/C=C\C/C=C\C[C@H]1C/C=C2/C(=O)C=C[C@@H]2C/C=C\CCC(=O)O1`, for which the growth was -78.9% (active). The value for `COc1ccc(CN2c3ccccc3Sc3ccccc32)cc1O` was 41.7%; that for `CCOc1ccc(-n2nc(C(=O)Nc3cc(OC)c(OC)c(OC)c3)nc2-c2cc(OC)c(OC)c(OC)c2)cc1` was 85.7%; that for `CC/C=C\C[C@H]1C/C=C2/C(=O)C=C[C@H]2C/C=C\CCCC(=O)O1` was -67.7% (active).

These data come from PubChem BioAssay (NCI).
